Source: PubChem BioAssay (Tox21)
Records with an inconclusive call do not appear. Calls of active or inactive are those of the source. Unless noted, calls come from the whole dose curve; as a rule, active = well fitted curve in the direction sought with a large enough effect in the repeat runs; inconclusive = weak or mixed curves; inactive = no such curve, though single readings can be large; an effect the other way counts as inactive or inconclusive.

What was measured:
[1] = biological target: Thyrotropin receptor (Homo sapiens) (UniProt P16473); test: qHTS assay to identify small molecule antagonists of the thyroid stimulating hormone receptor (TSHR) signaling pathway (AID 1259385; calls by dose curve; note: nearly all actives have a fitted effect of over 20% in size)
Method in brief: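 TSHR-HEK293 cells were plated and held 18 h at 37C/5% CO2, then given compound plus Ro20-1724 and stimulated with TSH at 1.5 ng/mL final. After 30 min at room temperature, cAMP was detected with cAMP-d2/anti-cAMP-cryptate (1 h) by fluorescence.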

[2] = qHTS assay to identify small molecule agonists of the estrogen receptor alpha (ER-alpha) signaling pathway in the presence of an antagonist - cell viability counter screen (AID 1259386);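 note: series mostly up to about 92 µM; cells exposed to compounds for 22 h at 37 °C before the viability read; nearly all actives have a fitted effect of over 30% in size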
Method in brief: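 Viability counter screen using VM7Luc4E2 (full-length ER-alpha, four ERE-luciferase). The cells were treated with compounds alongside ICI-182,780 10.0nM for 22hr, and live-cell protease fluorescence was quantified with CellTiter-Fluor.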

[3] = biological target: Progesterone receptor (Homo sapiens) (UniProt P06401); test: qHTS assay to identify small molecule agonists of the progesterone receptor (PR) signaling pathway (AID 1346784; calls by dose curve; note: nearly all actives have a fitted effect of over 30% in size)
Method in brief: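 Fluorescence from LiveBLAzer B/G FRET substrate cleavage (2 hr, RT) reported PR activation in PR-UAS-bla HEK 293T cells treated 16 hr at 37C/5% CO2 with compounds; medium contained 2% charcoal-stripped FBS.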

[4] = biological target: Progesterone receptor (Homo sapiens) (UniProt P06401); test: qHTS assay to identify small molecule antagonists of the progesterone receptor (PR) signaling pathway (AID 1346795; active = well fitted inhibition curve with a large enough effect in the signal ratio in the repeat runs, not every such curve was filed as active; the % refers to the signal ratio)
Method in brief: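 Fluorescence intensity measured 2 hr after adding beta-lactamase FRET substrate to PR-UAS-bla HEK293T cells that had been co-treated 16 hr with compound and 1 nM R5020 (final concentration) in 2% charcoal-stripped FBS.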

[5] = qHTS assay to identify small molecule antagonists of the progesterone receptor (PR) signaling pathway - cell viability counter screen (AID 1346798); note: series mostly up to about 92 µM; nearly all actives have a fitted effect of over 50% in size
Method in brief: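 CellTiter-Glo luminescence; PR-UAS-bla HEK293T, 3,000 cells/well; compound + R5020, 16 hr, 37C/5% CO2; 30 min RT before read.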

[6] = qHTS assay to identify small molecule agonists of the progesterone receptor (PR) signaling pathway - cell viability counter screen (AID 1346799; calls by dose curve; note: nearly all actives have a fitted effect of over 45% in size)
Method in brief: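 In parallel with the beta-lactamase readout, cytotoxicity toward PR-UAS-bla HEK293T cells was measured by CellTiter-Glo luminescence following 16 hr compound incubation in 2% charcoal-stripped FBS medium.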

[7] = qHTS assay to identify small molecule antagonists of the TGF-beta/Smad signaling pathway - cell viability counter screen (AID 1346824); note: nearly all actives have a fitted effect of over 50% in size
Method in brief: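 SBE-bla HEK 293T cells were plated overnight at 37 C, then given compounds in DMSO plus TGF-beta1 (added as 0.25 ng/mL solution) for 5 hr. After the bla read, CellTiter-Glo was added to the same wells and luminescence read after 30 min at room temperature.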

[8] = qHTS assay to identify small molecule agonists of the TGF-beta/Smad signaling pathway - cell viability counter screen (AID 1346829); note: top concentration of the series differs between compounds; nearly all actives have a fitted effect of over 45% in size
Method in brief: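 Here the cytotoxicity of library compounds is measured in SBE-bla HEK 293T cells treated for 5 hr, using CellTiter-Glo added to wells already read for the beta-lactamase reporter.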

[9] = qHTS assay to identify small molecule agonists of the TGF-beta/Smad signaling pathway (AID 1346859; active = well fitted activation curve with a large enough effect in the signal ratio in the repeat runs, not every such curve was filed as active; the % refers to the signal ratio; note: series mostly up to about 77 µM)
Method in brief: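 After overnight seeding, SBE-bla HEK 293T cells are dosed with compounds in DMSO and kept 5 hr at 37 C, 5% CO2. LiveBLAzer-type FRET substrate is then applied for 2 hr at room temperature.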

[10] = biological target: Thyrotropin-releasing hormone receptor (Homo sapiens) (UniProt P34981); test: qHTS assay to identify small molecule antagonists of the thyrotropin-releasing hormone receptor (TRHR) signaling pathway (AID 1346877; active = well fitted inhibition curve with a large enough effect in the repeat runs, not every such curve was filed as active; note: series mostly up to about 51 µM)
Method in brief: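 Following an 18 h incubation at 37 °C and a 2 h calcium dye load, TRHR-HEK293 cells were exposed to compound (5 min, room temperature) and challenged with TRH, 1 nM final.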

[11] = biological target: Thyrotropin-releasing hormone receptor (Homo sapiens) (UniProt P34981); test: qHTS assay to identify small molecule agonists of the thyrotropin-releasing hormone receptor (TRHR) signaling pathway (AID 1346891; calls by dose curve;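 note: HEK293 cells expressing TRHR with calcium dye readout; series mostly up to about 58 µM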)
Method in brief: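 Compounds were tested as agonists at 15 concentrations, in triplicate, on TRHR-Hek293 cells; calcium-sensitive dye fluorescence was recorded for 3 min following addition.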

[12] = Caspase-3/7 induction in HepG2 cells by small molecules, qHTS assay (AID 1346978); note: nearly all actives have a fitted effect of over 15% in size
Method in brief: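 Wild-type HepG2 cells (2,000/well) were settled 5 h at 37 C, 5% CO2, then exposed to compounds in DMSO for 17 h. Caspase-3/7 activity was read by luminescence 30 min after adding Caspase-Glo 3/7 reagent at room temperature.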

[13] = Caspase-3/7 induction in CHO-K1 cells by small molecules, qHTS cell viability counter screen (AID 1346979); note: nearly all actives have a fitted effect of over 35% in size
Method in brief: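 Viability readout by fluorescence (CellTiter-Fluor) on wild-type CHO-K1 cells exposed for 16hr at 37C and 5% CO2 to compounds delivered in DMSO; reagent incubated 1hr before reading.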

[14] = Caspase-3/7 induction in HepG2 cells by small molecules, qHTS cell viability counter screen (AID 1346981); note: series mostly up to about 92 µM; nearly all actives have a fitted effect of over 30% in size
Method in brief: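 Viability determined by CellTiter-Fluor fluorescence in HepG2 wells also used for the luminescent Caspase-Glo 3/7 read. Compounds were present for 16 hr at 37 C, 5% CO2 before reagent addition.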

[15] = biological target: Nuclear receptor subfamily 1 group I member 2 (Homo sapiens) (UniProt O75469); test: Human pregnane X receptor (PXR) small molecule agonists, qHTS assay (AID 1346982); note: nearly all actives have a fitted effect of over 35% in size; note: potency is the fitted concentration of half-maximal effect
Method in brief: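 Compound-induced hPXR transactivation of a CYP3A4 luciferase reporter was scored in HepG2 PXR-Luc cells over 24 hr at 37 C, 5% CO2, by luminescence.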

[16] = biological target: Cytochrome P450 2D6 (Homo sapiens) (UniProt P10635); test: Cytochrome P450 Family 2 Subfamily D Member 6 (CYP2D6) small molecule antagonists: luciferase reporter qHTS assay (AID 1671196); note: nearly all actives have a fitted effect of over 50% in size; note: potency is the fitted concentration of half-maximal effect
Method in brief: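 Each well received CYP2D6 with its proluciferin substrate and chemical, sat 10 min, then got NADPH regeneration solution for 1 h at room temperature. Luminescence in RLU served as the activity measure.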

[17] = Human pregnane X receptor (PXR) small molecule agonists, qHTS cell viability counter screen (AID 1346977); note: nearly all actives have a fitted effect of over 50% in size
Method in brief: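 Viability counter screen: CellTiter-Fluor signal in PXR-Luc HepG2 cells, 24hr compound exposure, 37C, 5% CO2.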

[18] = Caspase-3/7 induction in CHO-K1 cells by small molecules, qHTS assay (AID 1346980); note: nearly all actives have a fitted effect of over 15% in size
Method in brief: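 Wild-type cells were seeded at 1,500 per well and settled 5 hr at 37 C, 5% CO2, then exposed to DMSO-dissolved compounds for 17 hr. Caspase-Glo 3/7 reagent was added, and luminescence was read after 30min at room temperature.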

[19] = biological target: Nuclear receptor subfamily 1 group I member 2 (Rattus norvegicus) (UniProt Q9R1A7); test: Rat pregnane X receptor (rPXR) activation by small molecules, qHTS assay (AID 1346983); conditions: rPXR luciferase reporter cells, One-Glo luminescence, 24 h; max activation: hits give high values; note: nearly all actives have a fitted effect of over 20% in size
Method in brief: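 Cell-based rPXR luciferase reporter assay, 2,000 cells per well, rested 5hr at 37 C before compound addition in DMSO, then 24 hr at 37 C. One-Glo reagent was added and luminescence read after 30 min at room temperature.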

[20] = biological target: Nuclear receptor subfamily 1 group I member 2 (Homo sapiens) (UniProt O75469); test: CYP3A4 induction through human pregnane X receptor (PXR) by small molecules, qHTS assay (AID 1346984); note: nearly all actives have a fitted effect of over 40% in size
Method in brief: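 Readings come from a luciferase reporter: DPX-2 cells, which are HepG2 cotransfected with PXR and a CYP3A4-promoter construct, were exposed to test compounds for 24 h at 37C before One-Glo detection.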
% is set by controls: 0 for no effect and ±100 for the full control effect.

Thyrotropin-releasing hormone receptor (Homo sapiens), sequence (P34981 whole entry, looked up): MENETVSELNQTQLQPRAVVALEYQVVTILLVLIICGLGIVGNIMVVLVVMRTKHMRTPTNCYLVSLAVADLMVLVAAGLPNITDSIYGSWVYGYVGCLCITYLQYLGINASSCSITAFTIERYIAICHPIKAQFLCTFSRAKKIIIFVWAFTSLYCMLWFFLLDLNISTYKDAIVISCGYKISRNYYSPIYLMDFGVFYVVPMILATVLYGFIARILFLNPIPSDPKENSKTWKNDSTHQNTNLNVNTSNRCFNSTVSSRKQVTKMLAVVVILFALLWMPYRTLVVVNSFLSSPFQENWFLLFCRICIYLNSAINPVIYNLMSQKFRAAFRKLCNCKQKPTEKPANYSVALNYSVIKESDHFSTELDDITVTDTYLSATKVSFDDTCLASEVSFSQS
Cytochrome P450 2D6 (Homo sapiens), sequence (P10635 whole entry, looked up): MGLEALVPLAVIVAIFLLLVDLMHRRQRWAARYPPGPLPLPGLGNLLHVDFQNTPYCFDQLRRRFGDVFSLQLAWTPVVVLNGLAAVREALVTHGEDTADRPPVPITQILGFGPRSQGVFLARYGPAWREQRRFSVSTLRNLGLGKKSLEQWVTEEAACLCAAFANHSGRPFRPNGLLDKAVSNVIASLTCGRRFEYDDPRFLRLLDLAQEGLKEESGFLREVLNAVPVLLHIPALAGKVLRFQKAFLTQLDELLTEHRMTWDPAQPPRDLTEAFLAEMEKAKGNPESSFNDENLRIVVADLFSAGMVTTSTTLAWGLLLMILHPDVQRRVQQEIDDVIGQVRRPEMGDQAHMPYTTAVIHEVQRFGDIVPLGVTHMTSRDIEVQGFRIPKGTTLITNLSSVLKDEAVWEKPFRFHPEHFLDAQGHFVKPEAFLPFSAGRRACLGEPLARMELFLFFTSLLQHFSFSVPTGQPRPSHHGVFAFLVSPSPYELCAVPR
Nuclear receptor subfamily 1 group I member 2 (Homo sapiens), sequence (O75469 whole entry, looked up): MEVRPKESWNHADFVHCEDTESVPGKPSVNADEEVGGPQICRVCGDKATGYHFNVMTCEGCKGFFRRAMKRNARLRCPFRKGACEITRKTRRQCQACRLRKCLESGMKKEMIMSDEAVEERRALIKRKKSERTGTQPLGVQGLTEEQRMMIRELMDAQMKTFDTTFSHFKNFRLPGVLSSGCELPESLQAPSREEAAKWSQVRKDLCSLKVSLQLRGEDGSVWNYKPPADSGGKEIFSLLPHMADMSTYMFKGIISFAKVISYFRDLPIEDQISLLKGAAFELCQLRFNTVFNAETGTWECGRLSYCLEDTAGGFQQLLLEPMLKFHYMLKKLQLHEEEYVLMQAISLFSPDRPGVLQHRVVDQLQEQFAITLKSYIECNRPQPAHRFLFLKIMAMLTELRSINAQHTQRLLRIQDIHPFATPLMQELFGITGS
Thyrotropin receptor (Homo sapiens), sequence (P16473 whole entry, looked up): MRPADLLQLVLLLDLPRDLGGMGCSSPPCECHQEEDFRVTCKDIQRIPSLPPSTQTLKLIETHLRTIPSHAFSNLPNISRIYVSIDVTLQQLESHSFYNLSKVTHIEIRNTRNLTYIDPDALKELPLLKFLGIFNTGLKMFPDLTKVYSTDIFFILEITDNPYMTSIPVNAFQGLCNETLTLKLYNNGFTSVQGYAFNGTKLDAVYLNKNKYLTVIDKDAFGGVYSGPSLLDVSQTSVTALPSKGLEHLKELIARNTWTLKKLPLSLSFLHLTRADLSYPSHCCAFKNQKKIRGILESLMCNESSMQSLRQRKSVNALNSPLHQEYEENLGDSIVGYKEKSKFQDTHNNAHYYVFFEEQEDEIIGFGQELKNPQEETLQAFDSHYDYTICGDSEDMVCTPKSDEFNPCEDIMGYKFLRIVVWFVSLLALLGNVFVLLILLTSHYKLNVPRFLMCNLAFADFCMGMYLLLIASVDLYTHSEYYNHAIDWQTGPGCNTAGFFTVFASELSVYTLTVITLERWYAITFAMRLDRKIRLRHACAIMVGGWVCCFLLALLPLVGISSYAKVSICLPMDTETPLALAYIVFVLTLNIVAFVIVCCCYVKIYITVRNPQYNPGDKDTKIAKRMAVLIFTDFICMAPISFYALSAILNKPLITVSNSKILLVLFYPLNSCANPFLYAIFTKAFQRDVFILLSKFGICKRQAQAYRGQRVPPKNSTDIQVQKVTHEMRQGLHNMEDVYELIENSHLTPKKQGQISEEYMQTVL
Progesterone receptor (Homo sapiens), sequence (P06401 whole entry, looked up): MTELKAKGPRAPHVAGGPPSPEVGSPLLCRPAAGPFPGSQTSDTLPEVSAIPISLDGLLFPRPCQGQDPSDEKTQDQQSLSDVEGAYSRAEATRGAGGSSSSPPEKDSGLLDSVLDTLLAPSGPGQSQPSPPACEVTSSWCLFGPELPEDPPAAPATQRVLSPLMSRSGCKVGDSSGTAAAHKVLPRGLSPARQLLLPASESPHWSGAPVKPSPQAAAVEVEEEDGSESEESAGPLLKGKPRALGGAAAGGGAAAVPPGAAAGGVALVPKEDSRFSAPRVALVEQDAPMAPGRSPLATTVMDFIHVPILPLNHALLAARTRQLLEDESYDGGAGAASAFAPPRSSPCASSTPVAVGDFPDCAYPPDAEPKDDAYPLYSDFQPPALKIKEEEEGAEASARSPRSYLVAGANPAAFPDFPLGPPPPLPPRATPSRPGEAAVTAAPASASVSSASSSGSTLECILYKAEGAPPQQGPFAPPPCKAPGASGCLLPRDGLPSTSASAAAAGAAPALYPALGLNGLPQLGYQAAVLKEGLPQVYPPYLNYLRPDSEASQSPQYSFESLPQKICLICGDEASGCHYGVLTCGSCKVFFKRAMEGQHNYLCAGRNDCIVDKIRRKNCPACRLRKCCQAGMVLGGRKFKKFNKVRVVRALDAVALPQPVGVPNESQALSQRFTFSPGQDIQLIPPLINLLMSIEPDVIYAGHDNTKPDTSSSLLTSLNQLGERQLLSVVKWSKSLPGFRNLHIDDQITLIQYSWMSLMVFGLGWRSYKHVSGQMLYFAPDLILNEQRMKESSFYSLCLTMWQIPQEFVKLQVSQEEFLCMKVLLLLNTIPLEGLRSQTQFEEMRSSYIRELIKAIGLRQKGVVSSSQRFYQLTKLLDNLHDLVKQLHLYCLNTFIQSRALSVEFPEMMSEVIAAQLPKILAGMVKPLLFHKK
Nuclear receptor subfamily 1 group I member 2 (Rattus norvegicus), sequence (Q9R1A7 whole entry, looked up): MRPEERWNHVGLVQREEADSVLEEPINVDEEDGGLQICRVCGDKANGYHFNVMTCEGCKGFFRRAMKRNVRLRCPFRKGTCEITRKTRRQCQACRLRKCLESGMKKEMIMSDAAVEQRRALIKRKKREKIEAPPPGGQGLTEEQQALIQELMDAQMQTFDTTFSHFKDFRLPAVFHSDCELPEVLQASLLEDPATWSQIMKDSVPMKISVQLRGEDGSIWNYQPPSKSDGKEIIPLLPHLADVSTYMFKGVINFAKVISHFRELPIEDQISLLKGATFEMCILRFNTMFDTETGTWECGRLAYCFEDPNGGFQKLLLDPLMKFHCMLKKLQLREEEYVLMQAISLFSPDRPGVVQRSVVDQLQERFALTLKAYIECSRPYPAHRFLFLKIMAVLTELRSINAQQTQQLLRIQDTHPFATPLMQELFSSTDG

O=C(O)c1cc(Cl)cc(Cl)c1O
inactive: Potency [1] | Potency [2] | Potency [3] | Potency [4] | Potency [5] | Potency [6] | outcome [7] | Potency [8] | Potency [9] | outcome [10] | outcome [11] | Potency [12] | Potency [13] | Potency [14] | Potency [15] | Potency [16]

CCC(CO)(CO)CO
inactive: Potency [1] | Potency [2] | Potency [3] | Potency [4] | Potency [5] | Potency [6] | outcome [7] | Potency [8] | Potency [9] | outcome [10] | outcome [11] | Potency [17] | Potency [12] | Potency [13] | outcome [18] | Potency [14] | Potency [15] | Potency [16]

Nc1ccc(S(=O)(=O)NCc2ccccc2)cc1
inactive: Potency [1] | Potency [2] | Potency [3] | Potency [4] | Potency [5] | Potency [6] | outcome [7] | Potency [8] | Potency [9] | outcome [10] | outcome [11] | Potency [12] | Potency [13] | outcome [18] | Potency [14] | Potency [15] | max activation [19] -1.8% | Potency [20] | Potency [16]

CS(=O)(=O)c1ccc([C@@H](C[C@H]2CCC(=O)C2)C(=O)Nc2cnccn2)cc1Cl
inactive: Potency [1] | Potency [2] | Potency [3] | Potency [4] | Potency [5] | Potency [6] | outcome [7] | Potency [8] | Potency [9] | outcome [10] | outcome [11] | Potency [17] | Potency [12] | Potency [13] | outcome [18] | Potency [14] | Potency [15]

COC(CC(C)CCCC(C)(C)O)OC (configuration not stated)
inactive: Potency [1] | Potency [2] | Potency [3] | Potency [4] | Potency [5] | Potency [6] | outcome [7] | Potency [8] | Potency [9] | outcome [10] | outcome [11] | Potency [17] | Potency [12] | Potency [13] | Potency [15]

Nc1c(Cl)cc(Cl)cc1[N+](=O)[O-]
inactive: Potency [1] | Potency [2] | Potency [3] | Potency [4] | Potency [5] | Potency [6] | outcome [7] | Potency [8] | Potency [9] | outcome [10] | outcome [11] | Potency [17] | Potency [12] | outcome [18] | Potency [14] | Potency [15] | Potency [16]

O=S(=O)(Cl)c1c(Cl)cccc1Cl
inactive: Potency [1] | Potency [2] | Potency [3] | Potency [4] | Potency [5] | Potency [6] | outcome [7] | Potency [8] | Potency [9] | outcome [10] | outcome [11] | Potency [12] | Potency [13] | outcome [18] | Potency [14] | Potency [15]
active: Potency [16] 25.1 µM

O=C(O)CCS
inactive: Potency [1] | Potency [2] | Potency [3] | Potency [4] | Potency [5] | Potency [6] | outcome [7] | Potency [8] | Potency [9] | outcome [10] | outcome [11] | Potency [17] | Potency [12] | Potency [13] | Potency [14] | Potency [15] | Potency [16]

CC(=O)c1ccc[nH]1
inactive: Potency [1] | Potency [2] | Potency [3] | Potency [4] | Potency [5] | Potency [6] | outcome [7] | Potency [8] | Potency [9] | outcome [10] | outcome [11] | Potency [17] | Potency [12] | Potency [13] | outcome [18] | Potency [14] | Potency [15] | Potency [16]

NC(=O)CCCCC(N)=O
inactive: Potency [1] | Potency [2] | Potency [3] | Potency [4] | Potency [5] | Potency [6] | outcome [7] | Potency [8] | Potency [9] | outcome [10] | outcome [11] | Potency [17] | Potency [12] | Potency [13] | outcome [18] | Potency [14] | Potency [15] | Potency [16]

CC(C)(C)CCCCCCOC(=O)c1ccccc1C(=O)OCCCCCCC(C)(C)C
inactive: Potency [1] | Potency [2] | Potency [3] | Potency [4] | Potency [5] | Potency [6] | outcome [7] | Potency [8] | Potency [9] | outcome [10] | outcome [11] | Potency [12] | Potency [13] | outcome [18] | Potency [14] | Potency [16]
active: Potency [15] 61.2 µM

CCCCCC
inactive: Potency [1] | Potency [2] | Potency [3] | Potency [4] | Potency [5] | Potency [6] | outcome [7] | Potency [8] | Potency [9] | outcome [10] | outcome [11] | Potency [17] | Potency [12] | Potency [13] | outcome [18] | Potency [14]

O=C1CC[C@@H](C(=O)O)N1
inactive: Potency [1] | Potency [2] | Potency [3] | Potency [4] | Potency [5] | Potency [6] | outcome [7] | Potency [8] | Potency [9] | outcome [10] | outcome [11] | Potency [17] | Potency [12] | Potency [13] | outcome [18] | Potency [14] | Potency [15] | max activation [19] -5.25% | Potency [20]

COc1cc(NS(=O)(=O)c2ccc(N)cc2)nc(C)n1
inactive: Potency [1] | Potency [2] | Potency [3] | Potency [4] | Potency [5] | Potency [6] | outcome [7] | Potency [8] | Potency [9] | outcome [10] | outcome [11] | Potency [17] | Potency [12] | Potency [13] | outcome [18] | Potency [14] | Potency [15] | Potency [16]
